# Results filed as inconclusive are left out. A call without a number means that no potency is given here. Active and inactive are the calls of the source. Unless noted, calls come from the whole dose curve; as a rule, active = well fitted curve in the direction sought with a large enough effect; inconclusive = small, poorly fitted or top-dose-only effect, or another doubt; inactive = no such curve, though single readings can be large; an effect the other way counts as inactive or inconclusive.
# Columns and labels:
# [1] = qHTS assay for measurement of the activity of small molecule inhibitors on Zika virus induced Caspase-3 activity in human iPSC derived neural progenitor cells (hNPCs) (AID 1224857); note: nearly all actives have a fitted effect of over 65% in size
# Outline: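 Human iPSC-derived neural progenitor cells pretreated 1 hr with compounds, then infected with Zika virus (2 FFU/cell) for 6 hours at 37 C. Caspase-3/7 measured by Caspase-Glo luminescence; % inhibition calculated from induction scaled to uninfected (0%) and infected (100%) wells.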
# [2] = qHTS assay for measurement of the activity of small molecule inhibitors on Zika virus induced Caspase-3 activity in human astrocytoma cells (AID 1224859)
# Outline: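 SNB-19 astrocytoma cells, 250/well, pretreated 1 h with compounds, then Zika virus at 2 FFU/cell for 6 h at 37 C; Caspase-Glo 3/7 luminescence after 30 min; percent inhibition normalised to uninfected and infected controls.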
# [3] = qHTS profiling for inhibitors of Plasmodium falciparum (HB3) proliferation (AID 743324); details: Plasmodium falciparum HB3 blood-stage proliferation; at 28.7 µM (top of the series)
# Description: Plasmodium falciparum is a virulent malarial parasite that kills 1-2 million people worldwide each year. Transmitted by mosquitoes, the sporozoite form of the parasite enters the blood stream to infect hepatocytes, where they become merozoites that infect red blood cells (erythrocytes). Within erythrocytes, merozoites begin a […] cycle of growth and division, after which the parasite is released to infect new red blood cells. Gametocytes, which form within erythrocytes as well, circulate in the bloodstream and are ingested by the mosquito, thereby completing the life cycle. To profile malarial isolates for differential chemical responses and to identify inhibitors of malarial growth, an assay that measures P. falciparum growth and replication within erythrocytes was employed. This assay uses a DNA binding fluorescent dye (SYBR Green) to detect parasite DNA following cell lysis. Because mature erythrocytes lack DNA, only Plasmodium-derived DNA is detected.
# For screening 3 ul culture medium was dispensed into 1536 well black clear bottom plates (Aurora Biotechnologies) using a Multidrop Combi (Thermo Fisher Scientific Inc.), 23 nL compounds in DMSO were added by a pin tool (Kalypsys), and 5 ul of erythrocytes infected with P. falciparum (0.3% parasitemia, 2.5% hematocrit final concentration) were added. The plates were incubated at 37 C in a humidified incubator in 5% CO2 for 72 h, and 2 ul lysis buffer (20 mM Tris HCl, 10 mM EDTA, 0.16% saponin, […]% triton X, 10X SYBR Green I supplied as 10,000X […] by Invitrogen) was added to each well. The plates were mixed for 25 sec with gentle shaking and incubated overnight at room temperature in the dark. The following morning, fluorescence intensity at 485(14) nm excitation and 535(25) nm emission wavelengths was measured on an EnVision (Perkin Elmer) plate reader. Plate reads were normalized relative to the control inhibitor (0.29 uM artemisinin) and vehicle (DMSO) wells present on each plate and then corrected by an algorithm using vehicle-only control plates at the beginning and end of the compound plate stack.
# [4] = qHTS profiling of the MIPE4 collection as inhibitors of Plasmodium falciparum (DD2) proliferation (AID 743345; call rule not given here); details: P. falciparum Dd2 in erythrocytes, SYBR Green DNA, 72 h; at 28.5 µM (top of the series)
# Outline: (§1)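 Parasite DNA was quantified by SYBR Green I fluorescence (ex 485, em 535 nm) after overnight lysis in saponin/Triton buffer at room temperature. Cultures at 0.3% parasitemia and 2.5% hematocrit were first exposed to compound for 72 h at 37 C; signals were normalised to artemisinin (0.29 uM) and vehicle wells.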
# [5] = qHTS profiling of the MIPE4 collection as inhibitors of Plasmodium falciparum (HB3) proliferation (AID 743347; call rule not given here); details: P. falciparum HB3 in erythrocytes, SYBR Green DNA, 72 h; at 28.5 µM (top of the series)
# Outline: as §1
# [6] = P-glycoprotein substrates identified in KB-3-1 adenocarcinoma cell line, qHTS therapeutic library screen (AID 1346986); note: nearly all actives have a fitted effect of over 60% in size;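 note: potency is the fitted concentration of half-maximal effect; potency is for cytotoxicity meaning loss of cell viability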
# Outline: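 Dose-response cytotoxicity, KB-3-1 vs P-gp-high KB-8-5-11, no colchicine in assay medium. Read: CellTiter-Glo at 72 h.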
# [7] = qHTS assay to identify small molecule inhibitors of chordoma cells - UCH-1 (AID 1259355); note: nearly all actives have a fitted effect of over 55% in size
# Outline: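 800 cells/well, overnight attach; compounds pinned at 15 concs, then auranofin/camptothecin/doxorubicin/rubitecan/topotecan combo added; 48hr 37 C, 5% CO2; CellTiter-Glo, 30min RT, luminescence.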
# [8] = qHTS assay to identify small molecule inhibitors of chordoma cells - UCH-2 (AID 1259356)
compound,measurement,setting,value
C[N+](C)(C)CC#CCN1CCCC1=O,Potency,[1],inactive
same,outcome,[2],inactive
CCCN(CCC)[C@@H]1CCc2cccc(O)c2C1,Potency,[1],inactive
same,outcome,[2],inactive
Clc1cc(I)cc(Cl)c1NC1=NCCN1,Potency,[1],inactive
same,outcome,[2],inactive
C[N+]1(C)C2CCC1CC(OC(=O)c1c[nH]c3ccccc13)C2 (centres undefined),Potency,[1],inactive
same,outcome,[2],inactive
COc1ccc(OC)c(C(O)C(C)N)c1 (centres undefined),Potency,[1],inactive
same,outcome,[2],inactive
CCCCCCCCCCCCCC(=O)O[C@@H]1[C@@H](C)[C@@]2(O)[C@@H](C=C(CO)C[C@@]3(O)C(=O)C(C)=C[C@@H]23)C2C(C)(C)[C@@]21OC(C)=O (some centres undefined),Potency,[1],inactive
same,outcome,[2],inactive
Cc1o[nH]c(=O)c1CC(N)C(=O)O (centres undefined),Potency,[1],inactive
same,outcome,[2],inactive
CC12NC(Cc3ccccc31)c1ccccc12 (centres undefined),Potency,[1],inactive
same,outcome,[2],inactive
OCc1cnc[nH]1,Potency,[1],inactive
same,outcome,[2],inactive
O=[N+]([O-])c1cc(O)c(O)c([N+](=O)[O-])c1,Potency,[1],inactive
same,outcome,[2],inactive
CN(C(=O)Cc1ccc(Cl)c(Cl)c1)C(CN1CCCC1)c1cccc(OCC(=O)O)c1 (centres undefined),Potency,[1],inactive
same,outcome,[2],inactive
C[C@@H]1O[C@@H](O[C@H]2C[C@@H](O)[C@]3(CO)[C@@H]4C(CC[C@]3(O)C2)[C@@]2(O)CC[C@H]([C@@H]3COC(=O)C3)[C@@]2(C)C[C@H]4O)[C@H](O)[C@H](O)[C@H]1O (some centres undefined),Potency,[1],inactive
same,outcome,[2],inactive
CC(C)NP(=O)(NC(C)C)OP(=O)(NC(C)C)NC(C)C,Potency,[1],inactive
same,outcome,[2],inactive
C[C@H](Cc1ccc2c(c1)OC(C(=O)O)(C(=O)O)O2)NC[C@H](O)c1cccc(Cl)c1,Potency,[1],inactive
same,outcome,[2],inactive
CC(=O)c1c(O)c(C)c(O)c(Cc2c(O)c3c(c(C(=O)/C=C/c4ccccc4)c2O)OC(C)(C)C=C3)c1O,"remaining proliferation (% of control), lower = more inhibition",[3],-2.57%
same,Potency,[1],inactive
same,outcome,[2],inactive
NC(=O)CI,Potency,[1],inactive
same,outcome,[2],inactive
NC(=O)c1ccc(OCC(O)CN2CC=C(c3ccc(F)cc3)CC2)cc1 (centres undefined),Potency,[1],inactive
same,outcome,[2],inactive
NCCCP(=O)(O)O,Potency,[1],inactive
same,outcome,[2],inactive
CCn1cnc2c(Nc3cccc(Cl)c3)nc(N[C@@H]3CCCC[C@@H]3N)nc21,Potency,[1],inactive
same,outcome,[2],inactive
CN1CCc2cc(O)cc3c2[C@H]1Cc1ccc(O)c(O)c1-3,Potency,[1],inactive
same,outcome,[2],inactive
Ic1ccccc1CNC1C2CCN(CC2)C1C(c1ccccc1)c1ccccc1 (centres undefined),Potency,[1],inactive
same,outcome,[2],inactive
COc1ccc2[nH]cc(CCN)c2c1,Potency,[1],inactive
same,outcome,[2],inactive
CCCN1CCc2cccc3c2[C@H]1Cc1ccc(O)c(O)c1-3,Potency,[1],inactive
same,outcome,[2],inactive
CP(=O)(O)C1=CCNCC1,Potency,[1],inactive
same,outcome,[2],inactive
COC(=O)N1CCN(C(=O)Cc2ccc(Cl)c(Cl)c2)C(CN2CCCC2)C1 (centres undefined),Potency,[1],inactive
same,outcome,[2],inactive
CC(N)Cc1c[nH]c2ccc(OCc3cccs3)cc12 (centres undefined),Potency,[1],inactive
same,outcome,[2],inactive
NC(=O)c1cc(N2CC2)c([N+](=O)[O-])cc1[N+](=O)[O-],Potency,[1],inactive
same,outcome,[2],inactive
c1ccc2c(c1)[I+]c1ccccc1-2,Potency,[1],inactive
same,outcome,[2],inactive
NC(CCCCCP(=O)(O)O)C(=O)O (centres undefined),Potency,[1],inactive
same,outcome,[2],inactive
CCCN(CCC)C1CCc2cccc(O)c2C1 (centres undefined),Potency,[1],inactive
same,outcome,[2],inactive
NC(C(=O)O)c1cc(=O)[nH]o1 (centres undefined),Potency,[1],inactive
same,outcome,[2],inactive
C[N+]1(C)[C@@H]2CC(OC(=O)[C@H](CO)c3ccccc3)C[C@H]1[C@H]1O[C@@H]12 (some centres undefined),"parasite growth remaining, % of DMSO control (lower = more inhibition)",[4],91.7%
same,"growth, % of control",[5],86.8%
same,Potency,[1],inactive
O=P(O)(O)C(Cl)(Cl)P(=O)(O)O,Potency,[1],inactive
C/C(O)=C(\C#N)C(=O)Nc1cc(Br)ccc1Br,Potency,[6],inactive
COc1ccc2c(c1)/C(=C/c1cnc[nH]1)C(=O)N2,Potency,[6],7.31 µM (active)
NC(Cc1ccc(N(CCCl)CCCl)cc1)C(=O)O (centres undefined),"remaining proliferation (% of control), lower = more inhibition",[3],9.39%
same,outcome,[2],inactive
CCCCC[C@@H](O)C1C(=O)OC(C)[C@H](O)/C=C/C=C/C=C/C=C/C=C(\C)C(O)C(O)C(O)C[C@H](O)C[C@H](O)C[C@H](O)C[C@H](O)C[C@@H]1O (some centres undefined),Potency,[7],inactive
same,Potency,[8],inactive
CC(=O)[C@H]1CC[C@H]2[C@@H]3CC[C@@H]4C[C@H](O)CC[C@]4(C)[C@H]3CC[C@]12C,Potency,[7],inactive
same,Potency,[8],inactive
O=Cc1ccco1,Potency,[7],inactive
same,Potency,[8],inactive
O=[N+]([O-])c1cc(I)c(O)c(I)c1,Potency,[7],inactive
same,Potency,[8],inactive

# — PubChem BioAssay (NCATS)
